Bioassay records from PubChem.
ELG1 DNA repair = inhibitors of ELG1-dependent DNA repair in HEK293T cells; HEK293T ELG1-luciferase reporter, luminescence, 16 h; DNA damage induced by 5-fluorouridine; Potency, µM (series often up to 46.1 µM), actives largely listed as inhibitors; actives 2.3% (n = 330,000); AID 504467; also: nearly all actives have a fitted effect of over 55% in size
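Overnight (16 hr) co-exposure of 2,000 cells/well to 5-fluorouridine and compound at 37 °C preceded detection. Luciferase was quantified via ONE-Glo luminescence; loss of signal denotes inhibition.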
Giardia kill = kills Giardia lamblia | Giardia lamblia trophozoite viability | activity change, % at 7.66 µM, hits read low | actives 0.15% (n = 340,000); in the data active = activity change below about -80%; inconclusive = between about -30% and that limit;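 also: parasites exposed to compound for two days anaerobically before the ATP read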
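Killing of trophozoites was scored by loss of ATP luminescence after a 48 hrs anaerobic exposure to compounds at 37 deg C, using 100 cells per well.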
p53 reactivator = mutant p53 re-activation in reporter cells. Potency, µM (top dose mostly 92.2 µM), hits mostly activators. actives 0.063% (n = 320,000). H1299 p53-A138V BP100-luciferase reporter, luminescence, 24 h; also: nearly all actives have a fitted effect of over 45% in size
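H1299 (p53-null), stable ts p53-A138V + BP100-Luc; 1000 cells/well, Opti-MEM/10% FBS; cpd 4 pt, 1:5; 24 h, 37 deg C, 5% CO2; detection reagent 10 min RT; luminescence.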
RORgamma inh = blocks mouse ROR gamma transcriptional activity | P51450 | Drosophila S2 Gal4-RORgamma UAS-luciferase reporter, 20 h | Potency, µM (series often up to 53.6 µM), hits mostly inhibitors | actives 5.4% (n = 310,000); also: nearly all actives have a fitted effect of over 60% in size
Target sequence (P51450 whole entry, looked up, the tested form may be a part): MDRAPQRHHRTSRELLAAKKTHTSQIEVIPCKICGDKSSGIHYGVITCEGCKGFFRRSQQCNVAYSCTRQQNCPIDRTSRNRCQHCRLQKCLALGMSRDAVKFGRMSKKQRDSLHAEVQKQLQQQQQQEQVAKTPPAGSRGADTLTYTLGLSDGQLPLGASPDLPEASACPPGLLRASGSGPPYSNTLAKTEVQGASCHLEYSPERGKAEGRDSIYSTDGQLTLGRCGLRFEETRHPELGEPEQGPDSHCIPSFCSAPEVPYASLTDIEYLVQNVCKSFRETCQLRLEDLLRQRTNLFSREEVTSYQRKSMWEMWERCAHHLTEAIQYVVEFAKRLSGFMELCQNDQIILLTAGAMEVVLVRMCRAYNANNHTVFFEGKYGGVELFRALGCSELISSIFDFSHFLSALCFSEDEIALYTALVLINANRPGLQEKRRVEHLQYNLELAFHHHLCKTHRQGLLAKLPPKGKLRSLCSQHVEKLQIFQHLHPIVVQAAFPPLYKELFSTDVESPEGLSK
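Stably transfected Drosophila Schneider cells are the test system, with ROR gamma fused to Gal4 and luciferase under UAS control; luminescence is read after 20 hr of 700 uM copper sulfate induction at ambient temperature.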
BRCA1 expr up = increases BRCA1 expression; MCF7-BRCA1-FFLuc reporter, luminescence, 48 h; response scale: scaled: vehicle 0%, 10 µM genistein 100%; Potency, µM (top dose mostly 46.1 µM), most hits filed as activators; actives 1.1% (n = 380,000); also: nearly all actives have a fitted effect of over 80% in size
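MCF7 cells carrying a BRCA1-firefly luciferase reporter (2000 cells/well, phenol-red free MEM) were attached for 2 h at 37 °C, then given compounds for 48 h. Luminescence was read 15 min after luciferase reagent; activity normalized to genistein (10 microM) and DMSO.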
Gal4-VP16 FLuc = counter-screen for ROR gamma inhibitors: Gal4-VP16 reporter | Drosophila S2 Gal4-VP16 UAS-luciferase, luminescence, 20 h | actives 3.5% (n = 310,000) | Potency, µM (titrated, usually from 53.6 µM), usual class: inhibitors | AID 2546;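 also: Gal4-VP16 expression switched on by copper sulfate through the metallothionein promoter; nearly all actives have a fitted effect of over 50% in size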
Large screens that a line does not name were inactive; ! = a repeat was not active. Only some compounds are listed: those with a hit (about 7.6% of all), similar ones and a draw of the others. Unless noted, calls follow the shape of the dose curve; as a rule, active = well fitted curve in the direction sought with a large enough effect; inconclusive = small, poorly fitted or top-dose-only effect, or another doubt; inactive = no such curve, though single readings can be large; an effect the other way counts as inactive or inconclusive.

Cc1c(C(=O)NCc2cccc(C(F)(F)F)c2)sc(=O)n1Cc1ccccc1F	none (no result: ELG1 DNA repair, Giardia kill, p53 reactivator, RORgamma inh, Gal4-VP16 FLuc)
CCc1nc2ccccc2n1Cc1ccccc1F	RORgamma inh 10µM
O=C(Nc1ccc(Cl)cc1)Nc1nnc(-c2ccncc2)s1	ELG1 DNA repair 3.66µM
Cc1ccc(N2CCN(c3ccc(NCc4nc5ccccc5n4C)cc3)CC2)cc1	RORgamma inh 11µM
O=C(CCN1CCN(S(=O)(=O)c2ccc(F)cc2)CC1)Nc1ccccc1F	none
CCC(C)c1ccc(NC(=S)NCc2cccnc2)cc1 (configuration not stated)	p53 reactivator inconclusive, RORgamma inh inconclusive, Gal4-VP16 FLuc 22µM
CC(=O)NC(c1ccccc1)c1cc(Cl)c2cccnc2c1O (configuration not stated)	ELG1 DNA repair inconclusive, RORgamma inh 1.4µM, Gal4-VP16 FLuc 1.1µM
O=C(NC1CCCCC1)C(c1ccc(F)cc1)N(C(=O)c1csnn1)C1CC1 (configuration not stated)	none
COc1ccc(-n2[nH]c3c(cnc4ccccc43)c2=O)cc1	BRCA1 expr up 14.1µM (no result: ELG1 DNA repair, Giardia kill, p53 reactivator, RORgamma inh, Gal4-VP16 FLuc)
COc1ncnc2c1NC1=C(S2)C(=NCCC(=O)O)CC(C)(C)C1	RORgamma inh inconclusive, Gal4-VP16 FLuc 17.8µM
Cc1cccc(-c2nnc(SCCC(=O)N3CCOCC3)o2)c1	ELG1 DNA repair inconclusive, RORgamma inh inconclusive, Gal4-VP16 FLuc 7.1µM
CCC(C)c1ccc(NC(=S)NCCn2cc(Cl)cn2)cc1 (configuration not stated)	RORgamma inh 3.2µM, Gal4-VP16 FLuc 10µM
CCCCNC(=S)N/N=C/c1cc(C)ccc1C	RORgamma inh 1.78µM, Gal4-VP16 FLuc 3.16µM
COc1ccc(CNC(=O)c2c([S-])n(-c3ccc(C)cc3)c3cccc[n+]23)cc1	none
COc1cccc(C2CC(=O)C3=C(C2)Nc2ccccc2N(C(=O)CCC(=O)O)C3c2ccc(F)cc2)c1 (configuration not stated)	none
Cc1cccc(-n2c(C)cc(C=C3C(=O)c4ccccc4C3=O)c2C)c1	ELG1 DNA repair inconclusive, p53 reactivator inconclusive
O=C(c1cnn2c(C(F)(F)F)cc(-c3ccc4c(c3)OCO4)nc12)N1CCCCC1	p53 reactivator inconclusive
CCN1CCN(C(c2cccs2)C(C)NC(=S)Nc2cc(C)ccc2C)CC1 (configuration not stated)	RORgamma inh inconclusive
CCCCOc1ccc(C(=O)OCC(=O)N2CCOCC2)cc1	none
O=C(Nc1cccc(-c2nc3ccccc3o2)c1)c1cccc2c(Cl)cccc12	none (no result: ELG1 DNA repair, Giardia kill, p53 reactivator, RORgamma inh, Gal4-VP16 FLuc)
O=C1c2ccc(Br)cc2C(=O)N1c1ccc(Cc2ccncc2)cc1	RORgamma inh inconclusive, Gal4-VP16 FLuc 14µM
Cc1nc(S/C(=C/c2ccc(-c3ccc(Cl)cc3)o2)C(=O)O)n[nH]1	RORgamma inh 1.4µM, Gal4-VP16 FLuc 2.8µM
Cc1onc(-c2ccccc2)c1C(=O)NC(=S)NNC(=O)c1ccco1	ELG1 DNA repair 23µM
Cc1ccc(C(=O)NC(C(=O)OCc2cn3cc(Cl)ccc3n2)C(C)C)cc1 (configuration not stated)	none (no result: RORgamma inh, Gal4-VP16 FLuc)
Cc1ccc(C)c(OCCn2cc(/C=C(\C#N)C(=O)NCC3CCCO3)c3ccccc32)c1 (configuration not stated)	ELG1 DNA repair 16.4µM, RORgamma inh inconclusive
COC(=O)[C@@H]1Cc2c([nH]c3ccccc23)C(C)N1C(=O)c1ccccc1 (some centres not stated)	ELG1 DNA repair 12µM
O=C(Nc1cccc(F)c1)N1CC[C@@]2(CCCN(C(=O)c3cccc(F)c3)C2)C1	none (no result: ELG1 DNA repair, Giardia kill, p53 reactivator, BRCA1 expr up)
O=C(NCc1ccc(F)cc1)c1cccs1	none (no result: p53 reactivator, RORgamma inh, Gal4-VP16 FLuc)
CCC(=O)c1ccc(OCC(=O)O)cc1	none
Cc1sc2nc(C3CCCCC3)nc(SCC(=O)N3CC(=O)Nc4ccccc43)c2c1C	none
CN(C)CCCN(C(=O)c1ccc(S(=O)(=O)N2CCCCCC2)cc1)c1nc2ccc(F)cc2s1	ELG1 DNA repair 8.2µM
CN(C)c1cccc(C(=O)NNC(=S)NC2CC3CCC2C3)c1 (configuration not stated)	ELG1 DNA repair inconclusive, RORgamma inh 3.98µM, BRCA1 expr up inconclusive
Cc1ccc(CC(=O)N/N=C/c2ccc3c(c2)OCO3)cc1	ELG1 DNA repair inconclusive, RORgamma inh inconclusive, BRCA1 expr up 8.9µM
O=c1cc(-c2ccsc2)oc2ccccc12	ELG1 DNA repair inconclusive (no result: RORgamma inh, Gal4-VP16 FLuc)
CC1=NN(c2nc(-c3ccccc3)cs2)C(=O)C1N=Nc1ccccc1 (configuration not stated)	Giardia kill inconclusive, RORgamma inh 7.1µM
O=C1NC[C@@H](c2ccccc2)OC(=O)[C@H](Cc2ccc(F)cc2)C/C=C\C[C@H]1CC(=O)N(CCO)Cc1ccccc1	ELG1 DNA repair 20.6µM (no result: RORgamma inh, Gal4-VP16 FLuc)
COc1ccc(/C(C)=N/NC(=S)NCc2ccco2)cc1	p53 reactivator inconclusive, RORgamma inh 2.82µM, Gal4-VP16 FLuc 5.62µM
O=C(CCn1c(=S)[nH]c2cc3c(cc2c1=O)OCO3)NCc1cccc(Cl)c1	RORgamma inh inconclusive, Gal4-VP16 FLuc inconclusive
CCCCOc1ncnc2c1[nH]c1ccc(OCC)cc12	none
CCn1c(SCC(N)=O)nnc1-c1ccc(OC)c(OC)c1	ELG1 DNA repair inconclusive
CCOc1ccc(C(C)=O)cc1COc1ccc(-c2nnco2)cc1	ELG1 DNA repair 7.3µM
O=C(O)c1ccc(C=NNC(=O)c2cccc3ccccc23)cc1	none (no result: ELG1 DNA repair, p53 reactivator, RORgamma inh, Gal4-VP16 FLuc)
COc1ccccc1NC(=O)N1CCCC1C(=O)NC1CCCCC1 (configuration not stated)	none
CCOc1ccc(Oc2ccc(Cl)cc2N)cc1	none
C/C(=N\NC(=O)c1ccc(C)cc1C)c1ccc(-n2ccnc2)cc1	none
CC1CCN(S(=O)(=O)c2ccc(C(=O)Nc3nnc(-c4ccco4)o3)cc2)CC1	ELG1 DNA repair inconclusive, RORgamma inh 0.35µM, Gal4-VP16 FLuc 0.5µM
COc1cccc(C(=O)Nc2cc(-c3ccccc3)nn2-c2ccccc2)c1	none (no result: ELG1 DNA repair, Giardia kill, p53 reactivator, RORgamma inh, Gal4-VP16 FLuc)
Cc1ccc(-n2nnnc2SCc2nc3sc(C)c(C)c3c(=O)[nH]2)cc1	RORgamma inh 11µM, Gal4-VP16 FLuc inconclusive
CCOc1ccc(NC(=O)Cc2ccccc2)cc1	ELG1 DNA repair inconclusive, p53 reactivator inconclusive, BRCA1 expr up 7.1µM
COc1ccc(CCNC(=O)c2cccs2)cc1	ELG1 DNA repair inconclusive, RORgamma inh inconclusive, BRCA1 expr up 10µM
COCCn1c(-c2ccc(Br)cc2)csc1=Nc1cccnc1	ELG1 DNA repair 11.6µM
O=C(/C=C/c1cccs1)c1ccc(NC(=O)c2cccc(Br)c2)cc1	ELG1 DNA repair inconclusive, RORgamma inh inconclusive, BRCA1 expr up 11.2µM
Nc1c(C(=O)c2ccccc2)sc2snc(SCC(=O)c3ccccc3)c12	RORgamma inh 11µM, Gal4-VP16 FLuc 13µM
CCOc1ccc(OCc2cccc(C(=O)O)c2)cc1	ELG1 DNA repair inconclusive, Giardia kill inconclusive, RORgamma inh 1.58µM, Gal4-VP16 FLuc inconclusive
COC(=O)C1=C(C)N(CC2CCCO2)C(=O)C1 (configuration not stated)	none
